Results filed as inconclusive are left out. Entries that show only a call come without a potency. Active and inactive are the calls of the source. Calls follow the shape of the dose curve; as a rule, active = well fitted inhibition curve with a large enough effect; inconclusive = small, poorly fitted or top-dose-only effect; inactive = flat fitted curve, though single readings scatter.

For this assay, the target named is Luciferin 4-monooxygenase (Photinus pyralis) (UniProt P08659). Briefly: Biochemical firefly luciferase enzyme assay for NPC (AID 624030).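 Also: purified P. pyralis luciferase at 10 nM with luciferin and ATP substrate; series mostly up to about 59 µM; nearly all actives have a fitted effect of over 70% in size.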 In short, it runs like this: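 Direct inhibition of firefly luciferase enzyme (10 nM final, 50 mM Tris Acetate) assessed by luminescence within 5 minutes. Percent activity scaled between DMSO and PTC124 positive control, with concentration-effect curves classified by fit quality and response.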
Luciferin 4-monooxygenase (Photinus pyralis), sequence (P08659 whole entry, looked up): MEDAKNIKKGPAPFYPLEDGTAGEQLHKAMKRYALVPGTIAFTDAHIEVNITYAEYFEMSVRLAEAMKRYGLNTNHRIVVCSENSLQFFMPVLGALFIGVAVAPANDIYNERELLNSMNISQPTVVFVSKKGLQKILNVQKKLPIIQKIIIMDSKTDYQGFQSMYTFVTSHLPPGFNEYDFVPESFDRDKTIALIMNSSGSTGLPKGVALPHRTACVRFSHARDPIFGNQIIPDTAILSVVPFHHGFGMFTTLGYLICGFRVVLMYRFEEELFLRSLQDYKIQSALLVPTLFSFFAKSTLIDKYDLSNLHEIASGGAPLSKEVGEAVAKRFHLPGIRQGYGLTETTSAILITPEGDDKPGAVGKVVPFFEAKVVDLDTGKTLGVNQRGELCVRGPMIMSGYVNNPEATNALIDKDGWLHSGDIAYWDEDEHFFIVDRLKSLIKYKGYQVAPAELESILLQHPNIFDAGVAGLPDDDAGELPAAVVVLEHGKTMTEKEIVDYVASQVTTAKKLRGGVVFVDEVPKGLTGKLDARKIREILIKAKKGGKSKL

Take `c1ccc(CN2CCNCC2)cc1`: the Potency result is “inactive”. In the case of `C[C@]12CCC(=O)C=C1CC[C@@H]1[C@H]3CC[C@](C)(O)[C@@]3(C)CC[C@@H]12`, the Potency entry was “inactive”. For `CCN(CC)CCc1c[nH]c2ccccc12`, the Potency result is “inactive”.

These data come from PubChem BioAssay (NCATS).
